# From PMC7862700, “An all-to-all approach to the identification of sequence-specific readers for epigenetic DNA modifications on cytosine”
# Columns and labels:
# Experiment in all cases: DAPPL (digital affinity profiling via proximity ligation, sequencing); 10 mM Tris-HCl pH 7.5, 50 mM NaCl, 1 mM DTT, 4% glycerol, room temperature, 30 min; GST-TFs on glutathione beads, 16-mer random dsDNA library, 0.1% formaldehyde crosslink after washing; high values mean tight binding
# FEV = target: T1, FEV (Homo sapiens, UniProt Q99581 1-238); conditions: protein: recombinant; tags: N-terminal GST; dsDNA, one strand shown
# T1 sequence: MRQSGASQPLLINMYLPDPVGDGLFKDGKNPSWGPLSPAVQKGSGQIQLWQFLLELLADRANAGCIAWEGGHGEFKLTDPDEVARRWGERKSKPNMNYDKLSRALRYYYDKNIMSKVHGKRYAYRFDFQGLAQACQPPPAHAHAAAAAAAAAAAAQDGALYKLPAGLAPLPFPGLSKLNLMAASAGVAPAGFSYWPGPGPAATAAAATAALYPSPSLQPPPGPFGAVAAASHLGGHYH
# How it was run: (§1)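 Binding signal is each hexamer's read frequency for a factor divided by its frequency in the tag-only sample. The factors were GST-fused human transcription factors from yeast, captured on glutathione beads, DNA-barcoded and pooled with that sample. Pools were incubated with 200 nmole of a random double-stranded 16-mer DNA library in Tris/NaCl/DTT/glycerol buffer at room temperature for 30 min, then washed, crosslinked with 0.1% formaldehyde, proximity-ligated with BsaI/T4 ligase (1 h, 37 °C), PCR-amplified and sequenced on an Illumina NextSeq500.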
# ETV5 = ETV5 (Homo sapiens, UniProt P41161 1-510); conditions: protein: recombinant; tags: N-terminal GST; dsDNA, one strand shown
# How it was run: as §1
# HSF1 = HSF1 (Homo sapiens, UniProt Q00613 1-529); conditions: protein: recombinant; tags: N-terminal GST; chain copies: 3; dsDNA, one strand shown
# How it was run: as §1
# SPIC = target: T2, SPIC (Homo sapiens, UniProt Q8N5J4 1-248); conditions: protein: recombinant; tags: N-terminal GST; dsDNA, one strand shown
# T2 sequence: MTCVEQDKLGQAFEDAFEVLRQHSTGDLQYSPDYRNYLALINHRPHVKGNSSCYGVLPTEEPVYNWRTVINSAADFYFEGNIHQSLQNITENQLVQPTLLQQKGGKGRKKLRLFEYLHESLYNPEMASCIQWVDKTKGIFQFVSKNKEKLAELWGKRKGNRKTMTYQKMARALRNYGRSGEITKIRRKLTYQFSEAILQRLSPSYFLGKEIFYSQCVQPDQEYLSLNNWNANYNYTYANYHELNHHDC
# How it was run: as §1
# ELF4 = ELF4 (Homo sapiens, UniProt Q99607 1-663); conditions: protein: recombinant; tags: N-terminal GST; dsDNA, one strand shown
# How it was run: as §1
# ELK4 = target: T3, ELK4 (Homo sapiens, UniProt P28324-2 1-405); conditions: protein: recombinant; tags: N-terminal GST; dsDNA, one strand shown
# T3 sequence: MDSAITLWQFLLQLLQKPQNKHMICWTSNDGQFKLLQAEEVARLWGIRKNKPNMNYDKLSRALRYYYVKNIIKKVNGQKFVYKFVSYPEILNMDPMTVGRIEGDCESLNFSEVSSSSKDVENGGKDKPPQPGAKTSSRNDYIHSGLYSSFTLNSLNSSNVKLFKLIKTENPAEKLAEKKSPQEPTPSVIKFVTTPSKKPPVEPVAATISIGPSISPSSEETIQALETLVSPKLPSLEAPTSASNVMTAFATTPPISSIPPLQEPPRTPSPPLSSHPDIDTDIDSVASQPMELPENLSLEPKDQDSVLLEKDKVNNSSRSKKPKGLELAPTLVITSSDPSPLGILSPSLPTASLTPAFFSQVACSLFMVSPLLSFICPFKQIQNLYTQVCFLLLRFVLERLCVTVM
# How it was run: as §1
# ETV2 = target: T4, ETV2 (Homo sapiens, UniProt O00321 1-342); conditions: protein: recombinant; tags: N-terminal GST; dsDNA, one strand shown
# T4 sequence: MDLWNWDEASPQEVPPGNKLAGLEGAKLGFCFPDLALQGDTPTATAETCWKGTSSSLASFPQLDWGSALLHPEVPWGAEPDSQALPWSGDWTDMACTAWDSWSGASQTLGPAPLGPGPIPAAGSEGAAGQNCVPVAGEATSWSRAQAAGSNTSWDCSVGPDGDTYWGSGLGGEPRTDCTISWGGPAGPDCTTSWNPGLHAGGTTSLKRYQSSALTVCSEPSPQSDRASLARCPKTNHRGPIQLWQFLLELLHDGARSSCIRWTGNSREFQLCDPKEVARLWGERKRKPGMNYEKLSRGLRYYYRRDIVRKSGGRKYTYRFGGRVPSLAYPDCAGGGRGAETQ
# How it was run: as §1
# ELF3 = target: T5, ELF3 (Homo sapiens, UniProt P78545 1-371); conditions: protein: recombinant; tags: N-terminal GST; dsDNA, one strand shown
# T5 sequence: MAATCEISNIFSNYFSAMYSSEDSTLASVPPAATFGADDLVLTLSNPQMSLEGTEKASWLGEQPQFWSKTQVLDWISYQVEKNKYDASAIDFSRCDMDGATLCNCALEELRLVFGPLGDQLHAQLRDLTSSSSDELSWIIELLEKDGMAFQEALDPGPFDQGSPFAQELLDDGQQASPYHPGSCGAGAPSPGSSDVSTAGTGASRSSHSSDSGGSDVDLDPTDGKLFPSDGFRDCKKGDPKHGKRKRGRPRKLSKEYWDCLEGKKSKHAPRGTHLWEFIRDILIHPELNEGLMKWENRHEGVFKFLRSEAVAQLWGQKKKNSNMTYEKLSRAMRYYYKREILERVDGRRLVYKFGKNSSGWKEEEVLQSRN
# How it was run: as §1
# CRX = CRX (Homo sapiens, UniProt O43186 1-299); conditions: protein: recombinant; tags: N-terminal GST; dsDNA, one strand shown
# How it was run: as §1
# ETV1 = ETV1 (Homo sapiens, UniProt P50549 1-477); conditions: protein: recombinant; tags: N-terminal GST; dsDNA, one strand shown
# How it was run: as §1
# ERF = target: T6, ERF (Homo sapiens, UniProt P50548 1-548); conditions: protein: recombinant; tags: N-terminal GST; dsDNA, one strand shown
# T6 sequence: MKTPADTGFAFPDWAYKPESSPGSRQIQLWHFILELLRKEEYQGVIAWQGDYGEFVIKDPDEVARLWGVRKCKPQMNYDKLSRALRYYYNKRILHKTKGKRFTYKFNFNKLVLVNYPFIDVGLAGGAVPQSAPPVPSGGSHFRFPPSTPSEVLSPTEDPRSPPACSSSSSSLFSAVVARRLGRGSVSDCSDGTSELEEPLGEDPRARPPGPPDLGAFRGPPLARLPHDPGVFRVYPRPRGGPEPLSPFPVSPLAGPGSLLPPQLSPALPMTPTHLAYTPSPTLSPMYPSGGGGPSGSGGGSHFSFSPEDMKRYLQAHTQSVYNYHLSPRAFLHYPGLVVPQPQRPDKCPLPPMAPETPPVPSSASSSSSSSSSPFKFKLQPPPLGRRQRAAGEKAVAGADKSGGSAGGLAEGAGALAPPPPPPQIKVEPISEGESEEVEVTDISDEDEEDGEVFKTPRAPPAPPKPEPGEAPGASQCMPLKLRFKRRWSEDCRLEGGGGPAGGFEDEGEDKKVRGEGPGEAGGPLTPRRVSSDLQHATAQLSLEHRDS
# How it was run: as §1
# ETV3L = target: T7, ETV3L (Homo sapiens, UniProt Q6ZN32 1-361); conditions: protein: recombinant; tags: N-terminal GST; dsDNA, one strand shown
# T7 sequence: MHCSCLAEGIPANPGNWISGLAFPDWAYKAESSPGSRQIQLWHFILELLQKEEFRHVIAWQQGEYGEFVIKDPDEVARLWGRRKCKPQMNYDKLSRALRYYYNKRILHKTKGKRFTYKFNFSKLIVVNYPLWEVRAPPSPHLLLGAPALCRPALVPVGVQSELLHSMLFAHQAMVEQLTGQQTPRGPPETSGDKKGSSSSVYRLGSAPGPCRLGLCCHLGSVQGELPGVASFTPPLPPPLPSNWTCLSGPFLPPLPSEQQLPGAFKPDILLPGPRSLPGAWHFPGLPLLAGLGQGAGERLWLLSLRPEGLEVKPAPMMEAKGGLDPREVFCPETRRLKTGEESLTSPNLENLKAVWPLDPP
# How it was run: as §1
# ETS2 = target: T8, ETS2 (Homo sapiens, UniProt P15036 1-469); conditions: protein: recombinant; tags: N-terminal GST; dsDNA, one strand shown
# T8 sequence: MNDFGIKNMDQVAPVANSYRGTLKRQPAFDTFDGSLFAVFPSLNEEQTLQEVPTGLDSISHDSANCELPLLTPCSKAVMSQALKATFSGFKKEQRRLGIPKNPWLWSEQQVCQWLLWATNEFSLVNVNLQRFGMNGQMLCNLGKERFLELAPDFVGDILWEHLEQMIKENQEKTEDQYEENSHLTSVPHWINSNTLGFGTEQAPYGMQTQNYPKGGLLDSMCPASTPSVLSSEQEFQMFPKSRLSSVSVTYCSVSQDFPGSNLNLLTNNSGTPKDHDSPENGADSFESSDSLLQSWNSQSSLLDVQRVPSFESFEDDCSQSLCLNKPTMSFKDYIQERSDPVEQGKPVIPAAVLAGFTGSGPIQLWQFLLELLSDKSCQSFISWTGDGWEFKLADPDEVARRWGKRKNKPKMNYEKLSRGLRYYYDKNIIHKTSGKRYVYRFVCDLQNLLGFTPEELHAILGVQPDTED
# How it was run: as §1
# SPDEF = target: T9, SPDEF (Homo sapiens, UniProt O95238 1-335); conditions: protein: recombinant; tags: N-terminal GST; dsDNA, one strand shown
# T9 sequence: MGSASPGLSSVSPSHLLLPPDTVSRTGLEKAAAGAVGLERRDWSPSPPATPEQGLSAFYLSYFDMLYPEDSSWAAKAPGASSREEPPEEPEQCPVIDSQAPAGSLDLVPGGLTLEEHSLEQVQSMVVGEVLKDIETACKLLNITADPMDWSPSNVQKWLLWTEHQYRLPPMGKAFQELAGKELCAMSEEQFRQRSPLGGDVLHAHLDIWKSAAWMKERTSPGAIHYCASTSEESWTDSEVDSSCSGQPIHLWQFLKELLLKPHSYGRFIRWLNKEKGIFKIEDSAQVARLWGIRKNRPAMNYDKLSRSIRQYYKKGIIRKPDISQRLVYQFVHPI
# How it was run: as §1
# ETV7 = target: T10, ETV7 (Homo sapiens, UniProt Q9Y603 1-341); conditions: protein: recombinant; tags: N-terminal GST; dsDNA, one strand shown
# T10 sequence: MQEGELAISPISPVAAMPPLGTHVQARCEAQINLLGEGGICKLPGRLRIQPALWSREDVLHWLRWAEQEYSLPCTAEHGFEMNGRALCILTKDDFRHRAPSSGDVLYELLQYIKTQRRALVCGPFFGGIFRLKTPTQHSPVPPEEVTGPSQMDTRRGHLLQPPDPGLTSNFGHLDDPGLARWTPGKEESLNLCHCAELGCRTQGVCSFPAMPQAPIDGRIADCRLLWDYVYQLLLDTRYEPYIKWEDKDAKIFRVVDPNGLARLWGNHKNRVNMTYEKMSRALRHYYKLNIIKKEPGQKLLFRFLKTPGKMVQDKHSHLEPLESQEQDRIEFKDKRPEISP
# How it was run: as §1
# ELF5 = target: T11, ELF5 (Homo sapiens, UniProt Q9UKW6-2 1-255); conditions: protein: recombinant; tags: N-terminal GST; dsDNA, one strand shown
# T11 sequence: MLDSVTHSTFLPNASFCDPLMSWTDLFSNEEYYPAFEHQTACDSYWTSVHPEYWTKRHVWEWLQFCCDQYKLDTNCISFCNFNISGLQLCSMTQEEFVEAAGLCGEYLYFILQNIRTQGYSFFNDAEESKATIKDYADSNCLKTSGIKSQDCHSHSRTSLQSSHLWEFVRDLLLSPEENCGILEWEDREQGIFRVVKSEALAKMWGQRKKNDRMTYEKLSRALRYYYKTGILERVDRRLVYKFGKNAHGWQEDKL
# How it was run: as §1
# ETV3 = target: T12, ETV3 (Homo sapiens, UniProt P41162-2 1-143); conditions: protein: recombinant; tags: N-terminal GST; dsDNA, one strand shown
# T12 sequence: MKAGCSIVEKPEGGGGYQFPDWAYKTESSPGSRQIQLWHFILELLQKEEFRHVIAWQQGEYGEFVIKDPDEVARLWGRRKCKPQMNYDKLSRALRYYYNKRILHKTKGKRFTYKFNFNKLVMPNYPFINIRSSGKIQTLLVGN
# How it was run: as §1
# ETV6 = ETV6 (Homo sapiens, UniProt P41212 1-452); conditions: protein: recombinant; tags: N-terminal GST; dsDNA, one strand shown
# How it was run: as §1
# CRX, sequence (O43186 whole entry): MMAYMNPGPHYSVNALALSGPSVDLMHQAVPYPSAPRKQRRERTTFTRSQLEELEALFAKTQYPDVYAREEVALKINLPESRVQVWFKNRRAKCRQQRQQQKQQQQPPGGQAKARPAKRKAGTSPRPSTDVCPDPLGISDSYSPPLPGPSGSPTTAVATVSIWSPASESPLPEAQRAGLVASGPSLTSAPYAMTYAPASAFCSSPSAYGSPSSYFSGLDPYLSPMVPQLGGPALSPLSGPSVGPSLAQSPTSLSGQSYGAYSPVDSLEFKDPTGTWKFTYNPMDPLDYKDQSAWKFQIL
# ETV1, sequence (P50549 whole entry): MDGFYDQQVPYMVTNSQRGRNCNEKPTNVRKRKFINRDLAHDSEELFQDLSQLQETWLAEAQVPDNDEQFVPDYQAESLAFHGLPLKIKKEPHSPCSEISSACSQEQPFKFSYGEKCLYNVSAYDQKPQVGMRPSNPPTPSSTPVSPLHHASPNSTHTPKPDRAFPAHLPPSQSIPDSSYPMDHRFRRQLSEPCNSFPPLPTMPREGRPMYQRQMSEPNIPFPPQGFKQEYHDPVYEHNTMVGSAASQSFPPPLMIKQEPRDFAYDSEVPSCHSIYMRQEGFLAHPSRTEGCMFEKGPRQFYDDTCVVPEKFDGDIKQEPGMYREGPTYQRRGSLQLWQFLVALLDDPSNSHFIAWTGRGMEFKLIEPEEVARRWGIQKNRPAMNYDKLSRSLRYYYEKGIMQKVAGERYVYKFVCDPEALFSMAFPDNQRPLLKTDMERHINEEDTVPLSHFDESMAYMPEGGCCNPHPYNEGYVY
# ELF4, sequence (Q99607 whole entry): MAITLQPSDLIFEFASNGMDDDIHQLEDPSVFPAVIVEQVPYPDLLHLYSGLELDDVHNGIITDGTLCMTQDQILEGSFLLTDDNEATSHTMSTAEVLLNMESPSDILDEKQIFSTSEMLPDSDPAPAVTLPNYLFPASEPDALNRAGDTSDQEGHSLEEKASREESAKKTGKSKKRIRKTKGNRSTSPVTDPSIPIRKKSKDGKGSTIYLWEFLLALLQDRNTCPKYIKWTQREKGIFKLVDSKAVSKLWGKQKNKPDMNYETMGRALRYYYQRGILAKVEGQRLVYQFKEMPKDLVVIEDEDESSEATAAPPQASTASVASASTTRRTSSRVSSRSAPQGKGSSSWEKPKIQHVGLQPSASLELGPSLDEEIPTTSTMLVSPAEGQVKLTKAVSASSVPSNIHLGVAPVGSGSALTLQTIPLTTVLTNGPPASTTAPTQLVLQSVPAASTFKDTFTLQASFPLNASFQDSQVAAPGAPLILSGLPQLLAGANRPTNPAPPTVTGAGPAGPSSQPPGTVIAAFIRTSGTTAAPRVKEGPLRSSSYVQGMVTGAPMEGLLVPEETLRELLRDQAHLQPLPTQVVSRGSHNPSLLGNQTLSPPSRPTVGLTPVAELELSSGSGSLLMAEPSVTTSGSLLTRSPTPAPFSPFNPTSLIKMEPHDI
# ETV6, sequence (P41212 whole entry): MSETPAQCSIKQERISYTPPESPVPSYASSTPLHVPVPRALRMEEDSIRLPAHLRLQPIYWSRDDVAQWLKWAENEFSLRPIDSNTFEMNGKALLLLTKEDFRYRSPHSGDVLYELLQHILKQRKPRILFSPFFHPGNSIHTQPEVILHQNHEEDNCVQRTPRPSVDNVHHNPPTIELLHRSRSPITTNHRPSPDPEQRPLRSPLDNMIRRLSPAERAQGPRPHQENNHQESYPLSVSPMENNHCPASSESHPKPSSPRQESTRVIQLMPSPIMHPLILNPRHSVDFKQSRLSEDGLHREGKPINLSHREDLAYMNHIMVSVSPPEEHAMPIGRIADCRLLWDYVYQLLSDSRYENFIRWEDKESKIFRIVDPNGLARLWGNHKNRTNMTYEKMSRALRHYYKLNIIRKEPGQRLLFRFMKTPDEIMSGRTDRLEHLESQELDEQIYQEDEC
# HSF1, sequence (Q00613 whole entry): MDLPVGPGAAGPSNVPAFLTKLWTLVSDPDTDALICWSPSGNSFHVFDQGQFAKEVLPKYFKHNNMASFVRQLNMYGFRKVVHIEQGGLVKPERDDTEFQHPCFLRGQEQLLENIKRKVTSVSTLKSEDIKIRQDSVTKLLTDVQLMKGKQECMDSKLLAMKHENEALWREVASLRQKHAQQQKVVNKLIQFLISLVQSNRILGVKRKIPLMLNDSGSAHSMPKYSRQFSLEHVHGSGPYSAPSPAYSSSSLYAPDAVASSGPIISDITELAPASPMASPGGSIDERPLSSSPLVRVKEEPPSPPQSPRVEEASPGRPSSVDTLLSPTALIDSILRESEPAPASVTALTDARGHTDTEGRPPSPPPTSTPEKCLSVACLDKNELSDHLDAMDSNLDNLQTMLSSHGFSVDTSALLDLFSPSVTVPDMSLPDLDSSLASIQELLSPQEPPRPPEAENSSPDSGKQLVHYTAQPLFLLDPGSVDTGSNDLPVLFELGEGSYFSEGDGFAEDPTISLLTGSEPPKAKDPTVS
# ETV5, sequence (P41161 whole entry): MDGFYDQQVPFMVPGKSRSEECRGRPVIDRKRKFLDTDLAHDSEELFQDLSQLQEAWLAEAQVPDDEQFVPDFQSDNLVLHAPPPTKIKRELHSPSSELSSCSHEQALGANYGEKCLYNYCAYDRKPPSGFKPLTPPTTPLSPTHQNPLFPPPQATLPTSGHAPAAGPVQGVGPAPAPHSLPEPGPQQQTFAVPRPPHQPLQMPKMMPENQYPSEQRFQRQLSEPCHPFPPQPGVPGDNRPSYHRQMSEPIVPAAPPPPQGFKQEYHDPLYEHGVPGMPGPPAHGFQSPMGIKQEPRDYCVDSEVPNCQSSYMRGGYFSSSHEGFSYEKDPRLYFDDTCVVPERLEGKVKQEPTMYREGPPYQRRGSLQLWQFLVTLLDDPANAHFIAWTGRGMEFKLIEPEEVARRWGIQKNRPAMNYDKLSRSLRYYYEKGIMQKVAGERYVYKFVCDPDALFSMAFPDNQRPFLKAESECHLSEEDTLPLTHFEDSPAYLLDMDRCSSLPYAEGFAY
sequence,measurement,setting,value
AGATCC,binding signal,FEV,"1.14 fold enrichment (6-mer frequency, TF over GST control)"
same,binding signal,ETV5,"1.14 fold enrichment (6-mer frequency, TF over GST control)"
same,binding signal,HSF1,"1.11 fold enrichment (6-mer frequency, TF over GST control)"
same,binding signal,SPIC,"1.16 fold enrichment (6-mer frequency, TF over GST control)"
same,binding signal,ELF4,"1.14 fold enrichment (6-mer frequency, TF over GST control)"
same,binding signal,ELK4,"1.17 fold enrichment (6-mer frequency, TF over GST control)"
same,binding signal,ETV2,"1.06 fold enrichment (6-mer frequency, TF over GST control)"
same,binding signal,ELF3,"1.06 fold enrichment (6-mer frequency, TF over GST control)"
same,binding signal,CRX,"1.11 fold enrichment (6-mer frequency, TF over GST control)"
same,binding signal,ETV1,"1.14 fold enrichment (6-mer frequency, TF over GST control)"
same,binding signal,ERF,"1.08 fold enrichment (6-mer frequency, TF over GST control)"
same,binding signal,ETV3L,"1.13 fold enrichment (6-mer frequency, TF over GST control)"
same,binding signal,ETS2,"1.2 fold enrichment (6-mer frequency, TF over GST control)"
same,binding signal,SPDEF,"2.08 fold enrichment (6-mer frequency, TF over GST control)"
same,binding signal,ETV7,"1.03 fold enrichment (6-mer frequency, TF over GST control)"
same,binding signal,ELF5,"1.22 fold enrichment (6-mer frequency, TF over GST control)"
same,binding signal,ETV3,"1.21 fold enrichment (6-mer frequency, TF over GST control)"
same,binding signal,ETV6,"1.1 fold enrichment (6-mer frequency, TF over GST control)"
